Unmarked numbers belong to inactive results.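 How the source made its calls: active means GFP response above 150% of the DMSO control; inconclusive means Under 70 cell events counted for a yeast strain; inactive means the rest.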
Experiment: yeast TOR pathway CIT2-GFP reporter retest – flow cytometry, third cherry pick, single plex, confirmation (AID 504340);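 further: median GFP fluorescence over all cells with no mother versus daughter split; sample signal as a ratio to the plate DMSO mean so 100% equals DMSO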
Conditions: S. cerevisiae CIT2-GFP strain, 3 h, at 10 µM, active compounds read high

SMILES	GFP response vs DMSO [%]
Cc1ccc2c(Cl)cc(Cl)c(O)c2n1	138
Cc1ccc(C)c(Nc2ncnc(N)c2[N+](=O)[O-])c1	104
CC(=O)C(CC(=O)N1CCCC1)C(=O)Nc1ccc(Cl)cc1 (stereo not given)	109
CC(=O)Nn1cnc2c(c1=O)C1(CCCC1)Cc1ccccc1-2	89.6
Cc1ccc(NC(=O)O/N=C2\CCCCC2c2ccc([N+](=O)[O-])cc2[N+](=O)[O-])cc1 (stereo not given)	106
CNc1cccc2c1C(=O)c1ccccc1C2=O	104
C=CCNc1nc(N)c([N+](=O)[O-])c(Nc2ccccc2OC)n1	127
Cc1cccc(N/C=C/C(=O)c2ccc(Cl)cc2)c1	97.7
COc1ccc(OC)c(N/C(C)=C/C(=O)c2ccccc2)c1	99.3
Oc1c(Cl)cc(Cl)c2cccnc12	142
Cc1ccc(Nc2cc(=O)[nH]c(=O)[nH]2)cc1C	104
CCCC(=O)Nn1cnc2c(c1=O)C1(CCCC1)Cc1ccccc1-2	94.5
CS(=O)(=O)c1nc(-c2ccc(F)cc2)cc(C(F)(F)F)n1	107
CCOC(=O)CS(=O)(=O)c1nc(-c2ccccc2)cc(C(F)(F)F)n1	111
C=CCNc1nc(N)c([N+](=O)[O-])c(Nc2cccc(Cl)c2)n1	114
CSc1ccccc1OCc1cc(C(=O)N2CCN(C)C(c3ccccc3)C2)no1 (stereo not given)	99.3
CNc1nc(C)c([N+](=O)[O-])c(Nc2ccc(OC)cc2)n1	97.7
OCCNc1ncnc2ccc(Br)cc12	109
Oc1ccc(Cl)c2cccnc12	103
Cc1ccc2c(C)ccc(O)c2n1	106

— PubChem BioAssay AID504340 (NMMLSC, 2011)
